Source: PubChem BioAssay (NCI)
The panel holds about 83,000 compounds, 20% with a hit somewhere; the sample as a whole holds those more often.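 Step 1: grow cells in 96-well plates. Step 2: add test compound at a single concentration. Step 3: incubate 48 h. Step 4: record percent growth.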 Active and inactive are the calls of the source. How the source made its calls: active means growth percent below 10; inactive means the rest.

system: SNB-19 CNS; assay: NCI-60 one-dose screen, 48 h (100 = growth as untreated, 0 = no growth, -100 = all killed); details: 10 µM unless noted

Structure (SMILES) | growth
O=C(CSc1nc2sc3c(c2c(=O)n1-c1ccc(Cl)cc1)CCCC3)N/N=C/c1ccc(F)cc1 | 101% (inactive)
CC(C)NC(=O)c1cc(-c2ccc(NC(=O)Nc3ccc(N4CCOCC4)c(C(F)(F)F)c3)cc2)nc2cccnc12 | 62.6% (inactive)
O=C(CCN1C(=O)/C(=C/c2ccccc2F)SC1=S)N1CCOCC1 | 99% (inactive)
O=C1Nc2cc(Cl)ccc2/C1=C\c1ccc(OCc2ccc([N+](=O)[O-])cc2)cc1 | 91% (inactive)
CCN(CC)c1ccc(C=O)c(OCc2cn(CC(=O)Nc3ccc(Cl)cc3)nn2)c1 | 69% (inactive)
CCCC(=O)NC(c1ccc2c(c1)OC(F)(F)O2)c1cc(C)c2cccnc2c1O (stereo not given) | 22.5% (inactive)
C[C@@H]1CN(c2ccc3ncc(C#Cc4cncc(C(=O)Nc5ccc(CN6CCN(C)CC6)c(C(F)(F)F)c5)c4)n3n2)C[C@H](C)O1 | -4.76% (active)
COc1cc(OC)c(C2SCC(=O)N2Nc2ncnc3ccccc23)cc1OC (stereo not given) | 99.4% (inactive)
CN(C)CCCOc1c2ccc(Cl)cc2nc2c1oc1ccccc12 | 5.62% (active)
C#C[C@]1(O)CC[C@H]2[C@@H]3CC=C4c5sc(Nc6ccc(Cl)cn6)nc5CC[C@]4(C)[C@H]3CC[C@@]21C | 54.5% (inactive)
COc1cc2cc(Oc3ccc(NC(=O)c4cccc(C(F)(F)F)c4)cc3)c(C)nc2cc1OCCN1CCCCC1 | 90.2% (inactive)
Cc1ccc(C(=O)Nc2cccc(C(F)(F)F)c2)cc1Nc1nc(-c2cnccn2)nc2c1cnn2C | 86% (inactive)

system: U251 CNS; assay: as above; details: 10 µM unless noted

Structure (SMILES) | growth
CC(O)C(NC(=O)C1CCCN1C(=O)CNC(=O)C1CC(=O)NCC(=O)NC(Cc2c[nH]c3ccccc23)C(=O)NC(Cc2ccc(O)cc2)C(=O)NCC(=O)NC(CO)C(=O)NC(CCC(N)=O)C(=O)NC(Cc2c[nH]c3ccccc23)C(=O)N1)C(=O)NCC(=O)NC(CCC(N)=O)C(=O)NC(CCCNC(=N)N)C(=O)NC(CC(=O)O)C(=O)O (stereo not given) | 106% (inactive)
COc1ccc(C(=O)/C=C/c2ccc(OCc3ccc(Cl)cc3)c(OC)c2)cc1OC | 58.1% (inactive)
c1ccc(CNc2ncnc3ccc(-c4cnc5[nH]ncc5c4)cc23)cc1 | 81.6% (inactive)
O=C(CCN1C(=O)/C(=C/c2ccccc2)SC1=S)N1CCOCC1 | 99.9% (inactive)
OC1CCN(CCCOc2c3ccccc3nc3c2oc2ccc(Cl)cc23)CC1 | 21.7% (inactive)
CN1C(=O)N(c2ccccc2)C2N=C(N/N=C/c3ccccc3)SC21 (stereo not given) | 15.8% (inactive)
CN(C)c1ccc(-c2c(NC(C)(C)C)nc3c(OCCc4ccccc4)cccn23)cc1 | 13.6% (inactive)
CN1C(=S)N(C)C2C1NN=C1SC(c3ccccc3)=CC(=O)N12 (stereo not given) | 95.1% (inactive)
C#Cc1nc(C2=C(C)C(=N\O)/C(=N/O)C2)cs1 | 103% (inactive)
C[C@@H](Nc1c(C#N)cnc2ccc(-c3cnc(N)nc3)cc12)c1ccccc1 | 18.1% (inactive)
O=C1Nc2ccc(Cl)cc2/C1=C/c1ccc(OCC(=O)c2ccc(Br)cc2)cc1 | 98.3% (inactive)
CCN1C(=S)N(CC)C2C1N=C(SC)N2/N=C/C=C/c1ccccc1[N+](=O)[O-] (stereo not given) | 96.5% (inactive)
NS(=O)(=O)c1cccc(Nc2nc(SCC(=O)c3ccc(Cl)cc3)nc3ccccc23)c1 | 46.4% (inactive)
O=C(CN1C(=O)/C(=C/c2ccccc2)SC1=S)N1CCOCC1 | 102% (inactive)
Nc1c(C(=O)Nc2ccc(Cl)cc2)sc2nc(-c3cnccn3)cc(-c3cccs3)c12 | 17.9% (inactive)
COc1ccccc1C(=O)CSc1nc(Nc2ccc(S(N)(=O)=O)cc2)c2ccccc2n1 | 93% (inactive)
Clc1ccc(Cc2nnc3sc(-c4cccnc4)nn23)cc1 | 99% (inactive)
Cc1c(NC(=O)CSc2nc3sc4c(c3c(=O)n2-c2ccc(Cl)cc2)CCCC4)c(=O)n(-c2ccccc2)n1C | 104% (inactive)
CCOC(=O)c1c(Nc2ccccc2)nn2c(N)c(C#N)c(-c3ccc(OC)cc3)nc12 | 71.3% (inactive)

Structure (SMILES) | growth
N=C1CC(=O)NN1C(=O)CSc1nc2sc3c(c2c(=O)n1-c1ccc(Cl)cc1)CCCC3 | 101% (inactive)
Clc1ccc2c(NCCCn3ccnc3)c3oc4ccc(Cl)cc4c3nc2c1 | 60.5% (inactive)
CCN1C(=S)N(CC)C2C1NN=C1SC(c3ccccc3)=CC(=O)N12 (stereo not given) | 103% (inactive)
COc1ccc(COc2ccc(/C=C3/C(=O)Nc4cc(Cl)ccc43)cc2)cc1 | 96.8% (inactive)
COC(=O)C(C)NS(=O)(=O)/N=C1\NC(=O)NC1=C(Cl)Cl (stereo not given) | 106% (inactive)
CC(=O)Oc1ccccc1C(=O)Nc1cc(C(C)C)ccc1C | 10.1% (inactive)
COc1ccc(N/N=C/c2c(-c3ccc(S(C)(=O)=O)cc3)nc3ccccn23)cc1 | 69.4% (inactive)
O=C(CSc1nc2sc3c(c2c(=O)n1-c1ccc(Cl)cc1)CCCC3)N/N=C/c1ccc(F)cc1 | 67.1% (inactive)
CC(C)NC(=O)c1cc(-c2ccc(NC(=O)Nc3ccc(N4CCOCC4)c(C(F)(F)F)c3)cc2)nc2cccnc12 | 47% (inactive)
O=C(CCN1C(=O)/C(=C/c2ccccc2F)SC1=S)N1CCOCC1 | 94.4% (inactive)
O=C1Nc2cc(Cl)ccc2/C1=C\c1ccc(OCc2ccc([N+](=O)[O-])cc2)cc1 | 81.6% (inactive)
CCN(CC)c1ccc(C=O)c(OCc2cn(CC(=O)Nc3ccc(Cl)cc3)nn2)c1 | 53.7% (inactive)
CCCC(=O)NC(c1ccc2c(c1)OC(F)(F)O2)c1cc(C)c2cccnc2c1O (stereo not given) | 14.8% (inactive)
C[C@@H]1CN(c2ccc3ncc(C#Cc4cncc(C(=O)Nc5ccc(CN6CCN(C)CC6)c(C(F)(F)F)c5)c4)n3n2)C[C@H](C)O1 | -97.9% (active)
COc1cc(OC)c(C2SCC(=O)N2Nc2ncnc3ccccc23)cc1OC (stereo not given) | 105% (inactive)
CN(C)CCCOc1c2ccc(Cl)cc2nc2c1oc1ccccc12 | 4.05% (active)
C#C[C@]1(O)CC[C@H]2[C@@H]3CC=C4c5sc(Nc6ccc(Cl)cn6)nc5CC[C@]4(C)[C@H]3CC[C@@]21C | 19.1% (inactive)
COc1cc2cc(Oc3ccc(NC(=O)c4cccc(C(F)(F)F)c4)cc3)c(C)nc2cc1OCCN1CCCCC1 | -63.8% (active)
Cc1ccc(C(=O)Nc2cccc(C(F)(F)F)c2)cc1Nc1nc(-c2cnccn2)nc2c1cnn2C | 82.1% (inactive)
